# Test results reported in article PMC7862700, “An all-to-all approach to the identification of sequence-specific readers for epigenetic DNA modifications on cytosine”.
# Legend:
# Experiment in all cases: DAPPL (digital affinity profiling via proximity ligation, sequencing); 10 mM Tris-HCl pH 7.5, 50 mM NaCl, 1 mM DTT, 4% glycerol, room temperature, 30 min; GST-TFs on glutathione beads, 16-mer random dsDNA library, 0.1% formaldehyde crosslink after washing; high values mean tight binding
# FEV = molecular target: T1, FEV (Homo sapiens, UniProt Q99581 1-238); conditions: protein: recombinant; tags: N-terminal GST; dsDNA, one strand shown
# T1 sequence: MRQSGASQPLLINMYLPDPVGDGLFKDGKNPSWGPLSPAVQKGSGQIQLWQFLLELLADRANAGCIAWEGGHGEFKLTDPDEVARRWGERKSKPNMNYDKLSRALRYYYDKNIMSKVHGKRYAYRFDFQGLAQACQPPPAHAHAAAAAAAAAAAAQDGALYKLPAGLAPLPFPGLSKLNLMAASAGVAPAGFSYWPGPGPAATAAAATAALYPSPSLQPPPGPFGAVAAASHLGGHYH
# In short: (§1)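 Sequencing on an Illumina NextSeq500 followed washing, crosslinking with 0.1% formaldehyde, proximity ligation (BsaI/T4 ligase, 1 h, 37 °C) and PCR amplification of pools that had been incubated for 30 min at room temperature with 200 nmole of a random double-stranded 16-mer DNA library in Tris/NaCl/DTT/glycerol buffer. Each pool held DNA-barcoded human transcription factors, expressed in yeast as GST fusions and captured on glutathione beads, plus a tag-only sample. Binding signal is a hexamer's read frequency for a factor divided by its frequency in the tag-only sample.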
# ETV5 = ETV5 (Homo sapiens, UniProt P41161 1-510); conditions: protein: recombinant; tags: N-terminal GST; dsDNA, one strand shown
# In short: as §1
# HSF1 = HSF1 (Homo sapiens, UniProt Q00613 1-529); conditions: protein: recombinant; tags: N-terminal GST; chain copies: 3; dsDNA, one strand shown
# In short: as §1
# SPIC = molecular target: T2, SPIC (Homo sapiens, UniProt Q8N5J4 1-248); conditions: protein: recombinant; tags: N-terminal GST; dsDNA, one strand shown
# T2 sequence: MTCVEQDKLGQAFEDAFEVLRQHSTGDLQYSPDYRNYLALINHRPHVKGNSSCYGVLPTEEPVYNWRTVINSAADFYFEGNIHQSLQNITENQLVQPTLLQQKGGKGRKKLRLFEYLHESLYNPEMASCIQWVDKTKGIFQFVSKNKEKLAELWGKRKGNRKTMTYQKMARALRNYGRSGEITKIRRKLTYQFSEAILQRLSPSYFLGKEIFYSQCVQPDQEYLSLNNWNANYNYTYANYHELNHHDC
# In short: as §1
# ELF4 = ELF4 (Homo sapiens, UniProt Q99607 1-663); conditions: protein: recombinant; tags: N-terminal GST; dsDNA, one strand shown
# In short: as §1
# ELK4 = molecular target: T3, ELK4 (Homo sapiens, UniProt P28324-2 1-405); conditions: protein: recombinant; tags: N-terminal GST; dsDNA, one strand shown
# T3 sequence: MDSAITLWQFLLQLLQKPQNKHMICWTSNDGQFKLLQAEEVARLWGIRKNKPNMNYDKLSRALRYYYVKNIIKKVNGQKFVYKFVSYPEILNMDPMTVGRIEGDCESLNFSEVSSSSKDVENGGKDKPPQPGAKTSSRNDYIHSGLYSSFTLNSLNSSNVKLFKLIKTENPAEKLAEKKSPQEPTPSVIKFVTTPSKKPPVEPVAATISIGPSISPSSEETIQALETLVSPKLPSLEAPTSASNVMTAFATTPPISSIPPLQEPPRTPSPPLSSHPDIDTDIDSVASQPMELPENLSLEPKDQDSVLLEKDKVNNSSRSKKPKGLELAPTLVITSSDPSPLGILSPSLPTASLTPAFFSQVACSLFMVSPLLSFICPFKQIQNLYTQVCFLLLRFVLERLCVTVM
# In short: as §1
# ETV2 = molecular target: T4, ETV2 (Homo sapiens, UniProt O00321 1-342); conditions: protein: recombinant; tags: N-terminal GST; dsDNA, one strand shown
# T4 sequence: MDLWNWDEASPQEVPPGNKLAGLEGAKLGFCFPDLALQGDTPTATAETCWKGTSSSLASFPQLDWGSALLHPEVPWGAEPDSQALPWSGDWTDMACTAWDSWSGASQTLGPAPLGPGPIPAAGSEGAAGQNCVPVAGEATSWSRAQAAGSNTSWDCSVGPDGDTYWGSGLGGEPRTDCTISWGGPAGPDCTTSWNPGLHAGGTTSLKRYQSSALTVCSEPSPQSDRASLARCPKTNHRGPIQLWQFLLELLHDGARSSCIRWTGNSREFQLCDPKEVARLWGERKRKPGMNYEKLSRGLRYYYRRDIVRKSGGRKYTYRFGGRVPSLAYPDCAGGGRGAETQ
# In short: as §1
# ELF3 = molecular target: T5, ELF3 (Homo sapiens, UniProt P78545 1-371); conditions: protein: recombinant; tags: N-terminal GST; dsDNA, one strand shown
# T5 sequence: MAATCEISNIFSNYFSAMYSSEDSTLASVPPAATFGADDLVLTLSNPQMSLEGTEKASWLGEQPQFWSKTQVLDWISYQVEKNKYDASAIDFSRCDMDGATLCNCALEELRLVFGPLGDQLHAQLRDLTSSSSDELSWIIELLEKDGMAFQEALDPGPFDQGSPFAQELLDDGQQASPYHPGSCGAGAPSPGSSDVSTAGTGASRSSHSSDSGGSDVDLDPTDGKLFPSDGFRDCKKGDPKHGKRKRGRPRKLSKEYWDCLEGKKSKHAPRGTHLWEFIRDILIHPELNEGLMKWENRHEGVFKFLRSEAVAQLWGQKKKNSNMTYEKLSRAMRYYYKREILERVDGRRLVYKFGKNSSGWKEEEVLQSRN
# In short: as §1
# HSF1, sequence (Q00613 whole entry): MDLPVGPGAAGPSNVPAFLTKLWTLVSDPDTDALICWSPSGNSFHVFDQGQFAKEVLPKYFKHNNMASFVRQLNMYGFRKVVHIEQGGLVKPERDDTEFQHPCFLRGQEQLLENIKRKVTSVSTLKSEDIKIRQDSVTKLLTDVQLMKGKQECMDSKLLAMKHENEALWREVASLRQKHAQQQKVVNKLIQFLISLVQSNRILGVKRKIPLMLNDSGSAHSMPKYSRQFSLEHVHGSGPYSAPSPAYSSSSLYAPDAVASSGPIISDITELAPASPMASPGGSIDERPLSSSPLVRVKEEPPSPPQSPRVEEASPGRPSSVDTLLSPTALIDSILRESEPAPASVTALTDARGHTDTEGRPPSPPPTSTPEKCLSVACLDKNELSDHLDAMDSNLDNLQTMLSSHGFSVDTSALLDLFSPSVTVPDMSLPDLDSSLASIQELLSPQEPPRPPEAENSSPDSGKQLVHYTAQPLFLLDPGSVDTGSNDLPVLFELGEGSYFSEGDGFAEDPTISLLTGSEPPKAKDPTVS
# ETV5, sequence (P41161 whole entry): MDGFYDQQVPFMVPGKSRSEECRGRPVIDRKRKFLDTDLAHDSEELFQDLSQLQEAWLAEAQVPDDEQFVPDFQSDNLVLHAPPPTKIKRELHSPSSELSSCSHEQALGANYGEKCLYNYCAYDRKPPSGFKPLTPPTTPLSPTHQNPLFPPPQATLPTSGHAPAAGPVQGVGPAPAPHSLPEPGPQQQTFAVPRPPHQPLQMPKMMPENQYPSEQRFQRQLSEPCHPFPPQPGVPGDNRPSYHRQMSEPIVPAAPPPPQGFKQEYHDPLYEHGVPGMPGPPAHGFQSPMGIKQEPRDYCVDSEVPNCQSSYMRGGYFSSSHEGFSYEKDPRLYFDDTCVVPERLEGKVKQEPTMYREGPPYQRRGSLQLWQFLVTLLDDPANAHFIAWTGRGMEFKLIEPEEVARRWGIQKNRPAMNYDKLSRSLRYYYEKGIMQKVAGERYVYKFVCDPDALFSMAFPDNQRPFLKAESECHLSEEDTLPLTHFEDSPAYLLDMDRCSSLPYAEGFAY
# ELF4, sequence (Q99607 whole entry): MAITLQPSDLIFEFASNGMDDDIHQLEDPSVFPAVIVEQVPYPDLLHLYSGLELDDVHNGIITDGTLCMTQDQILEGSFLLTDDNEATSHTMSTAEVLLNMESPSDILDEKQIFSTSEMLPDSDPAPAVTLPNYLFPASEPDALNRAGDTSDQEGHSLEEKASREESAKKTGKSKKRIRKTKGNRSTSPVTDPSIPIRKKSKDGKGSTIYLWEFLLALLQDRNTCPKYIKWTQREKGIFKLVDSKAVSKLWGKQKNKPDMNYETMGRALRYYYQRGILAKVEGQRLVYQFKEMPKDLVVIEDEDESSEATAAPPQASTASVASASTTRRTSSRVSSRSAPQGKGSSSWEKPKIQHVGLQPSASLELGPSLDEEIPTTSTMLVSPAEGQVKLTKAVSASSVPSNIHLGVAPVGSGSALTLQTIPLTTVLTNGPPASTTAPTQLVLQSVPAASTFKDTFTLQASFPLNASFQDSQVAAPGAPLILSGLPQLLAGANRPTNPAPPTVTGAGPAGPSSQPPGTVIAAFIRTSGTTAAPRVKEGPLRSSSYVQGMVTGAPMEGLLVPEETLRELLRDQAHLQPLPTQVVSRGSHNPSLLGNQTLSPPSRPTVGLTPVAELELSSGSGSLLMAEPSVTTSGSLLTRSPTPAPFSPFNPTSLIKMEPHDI
sequence,measurement,setting,value
GGAAAA,binding signal,FEV,"1.2 fold enrichment (6-mer frequency, TF over GST control)"
same,binding signal,ETV5,"1.32 fold enrichment (6-mer frequency, TF over GST control)"
same,binding signal,HSF1,"1.62 fold enrichment (6-mer frequency, TF over GST control)"
same,binding signal,SPIC,"1.29 fold enrichment (6-mer frequency, TF over GST control)"
same,binding signal,ELF4,"1.19 fold enrichment (6-mer frequency, TF over GST control)"
same,binding signal,ELK4,"1.01 fold enrichment (6-mer frequency, TF over GST control)"
same,binding signal,ETV2,"1.22 fold enrichment (6-mer frequency, TF over GST control)"
same,binding signal,ELF3,"1.39 fold enrichment (6-mer frequency, TF over GST control)"
